One may read the Inhibition as the share of the control response that was lost under treatment. Low values mean a weak effect, high ones a strong effect.

This experiment concerns Plasmodium falciparum. Briefly: GSK_TCMDC: Inhibition of Plasmodium falciparum Dd2 in whole red blood cells, using parasite LDH activity as an index of growth. Test compounds present at 2uM. The experiment is classed as functional.
`Cc1nc2nc(N)nc(N)c2c(C)c1Cc1ccccc1I.Cl` returned an Inhibition of 0%. Then `Br.CCc1ccc(OCCCON2C(=N)N=C(N)NC2(C)C)cc1`, with 95%; and `CN(Cc1ccc(-c2ccc(C(F)(F)F)cc2)cc1)C(=O)Cn1c(CCc2cccc(F)c2F)nc(=O)c2ccc(N3CCN(CCN4CCCCC4)CC3)nc21.O=C(O)C(O)C(O)C(=O)O`, with 100%. For `CCOC(=O)c1c[nH]c2c(sc3cc(OC)ccc32)c1=O` the value was 93%; for `Cn1nccc1C(=O)NCCNCc1cccc(-c2ccc(-c3nc4cc(C(F)(F)F)ccc4[nH]3)cc2)c1.O=C(O)C(F)(F)F`, 98%. Then `Cc1noc(-c2ccccc2)c1NC(=O)NC1CCN(CCCCCNC(=O)/C=C/c2ccc(Cl)c(Cl)c2)CC1`, with 0%; and `COc1ccc2ncc(F)c(CCN3CCC(NCc4cc(C)c5c(c4)OCCO5)CC3)c2n1.Cl`, with 67%; and `CCCN(Cc1nnc(-c2cccs2)o1)C(=O)CSc1nnnn1-c1cc(C)cc(C)c1`, with 71%. Consider `Cc1nnsc1C(=O)Nc1cccc(-c2csc(-c3nc4ccccc4[nH]3)c2)c1`, for which the Inhibition came to 50%. Then `Cl.O=C(Nc1ccnc2ccccc12)NC1CCN(Cc2ccccc2)CC1`, with 43%. For `O=C(Nc1cccc(CN2CCCN(Cc3ccc(O)cc3)CC2)c1)c1cccc(Cl)c1.O=C(O)C(F)(F)F` the value was 41%; for `CC(=O)Nc1ccc(CN(Cc2cccc(OC(C)(C)C)c2)Cc2ccc3c(c2)OCCO3)cc1`, 96%; for `Br.C[C@@H](COc1ccc(-c2ccccc2)cc1)CON1C(N)=NC(N)=NC1(C)C`, 96%.

Molecule `O=C(NCCN1CCC(NC(=O)c2ccc(-c3ccccn3)s2)CC1)c1cccc(C(F)(F)F)c1.O=C(O)C(F)(F)F` returned an Inhibition of 24%. Molecule `N#Cc1cccc(C(O)CN(Cc2ccccc2)Cc2ccccc2)c1` (stereo not given) registered an Inhibition of 100%. For `COc1ccccc1N1CCN(C(C(=O)NCc2cccc(F)c2)c2ccc(C)cc2)CC1` (stereo not given) the value was 80%; for `Cc1cccc2nc(-c3ccc(-c4cccc(NC(=O)NCc5cccc(F)c5)c4)s3)[nH]c12`, 8%. Consider `O=C(Nc1cccc(CN2CCCN(Cc3ncc[nH]3)CC2)c1)c1cc2ccccc2s1.O=C(O)C(F)(F)F`, for which the Inhibition turned out to be 35%. Then `O=C(Nc1ccc(OC2CCN(Cc3ccc(F)cc3)C2)c(Cl)c1)c1ccc(F)cc1.O=C(O)C(F)(F)F` (stereo not given), with 94%. On to `Cc1ccc(NC(=O)c2ccc3ncccc3c2)cc1OC1CCN(CCC(C)C)CC1.O=C(O)C(F)(F)F`, for which the Inhibition was 48%. For `COc1ccc(-c2cccc(NC(=O)c3ccc(C#N)cc3)c2)cc1CN(C)CCN(C)C.O=C(O)C(F)(F)F` the value was 18%; for `CC(C)(C)c1ccc(CNC(=O)COc2ccc(-c3nnc(-c4cccc([N+](=O)[O-])c4)o3)cc2[N+](=O)[O-])cc1`, 25%. Then `N#Cc1cc(C(=O)Nc2ccccc2)c(N)nc1SCC(=O)Nc1ccc(Br)cc1`, with 66%. With `COc1ccc(Cn2c(Nc3cccc(C(F)(F)F)c3)nc3cc(C(=O)NCCN4CCCC4)ccc32)cc1Cl`, the Inhibition was determined as 54%. `O=C(/C=C/c1cccc(Cl)c1)N1CCC(C(O)CN2CCC3(CC2)CN(C(=O)/C=C/c2cccc(Cl)c2)c2ccccc23)CC1` (stereo not given) registered an Inhibition of 38%. In turn, `CC(C)C[C@H](NC(=O)c1ccc(F)cc1)C(=O)N[C@H](/C=N/NC(=O)c1ccccc1)CCc1ccccc1` had an Inhibition of 61%.

In turn, `COc1c(C2CCN(CCCCNC(=O)c3noc(-c4ccc(C#N)cc4)n3)CC2)ccc2c1CCCC2` showed an Inhibition of 0%. Then `Cc1ccc(Nc2nc(C)cc(Nc3cccc(C#N)c3)n2)cc1`, with 96%; and `CC(CN(C)C)C(=O)Nc1cccc(-c2ccc(-c3nc4ccccc4[nH]3)s2)c1` (stereo not given), with 47%; and `Cc1ccc(S(=O)(=O)N(C)c2ccccc2C(=O)Nc2ccccc2Oc2ccccc2)cc1`, with 90%. For `COc1cc(NCCCNCc2cn(Cc3cc(Br)cc(Br)c3)c3ccccc23)nc2ccccc12` the value was 85%.

Turning to `O=C(Cc1ccccc1)NC(c1ccccc1)c1ccc2cccnc2c1O` (stereo not given), the Inhibition came to 61%. `Cc1cc(NCCc2ccccc2)nc(NC(=N)Nc2ccc(Cl)cc2)n1`: the Inhibition turned out to be 100%. `CCCCCCN1CCC(NCc2ccc(C(F)(F)F)cc2)CC1.O=C(O)C(F)(F)F` showed an Inhibition of 47%. The molecule `Cc1ccc([S+]([O-])Cc2ccc(Cl)cc2)cc1` (stereo not given) gave an Inhibition of 5%. With `Cc1[nH]cnc1-c1cccc(NC(=O)c2cc3ccccc3s2)c1`, the Inhibition is given as 48%. `N#Cc1ccc(N2CCN(Cc3cccc(-c4cccc(-c5nc6cc(C(F)(F)F)ccc6[nH]5)c4)c3)CC2)nc1.O=C(O)C(F)(F)F` had an Inhibition of 50%. `CCC[C@@H]([C@@H](CC1CCCCC1)C(=O)N[C@H](C(=O)Nc1nccs1)C(C)(C)SCCNC(=O)OCC)N(O)C=O` showed an Inhibition of 98%. Then `CN1CCC(C(=O)N(Cc2ccc(-c3ccc(CNCCc4ccc(S(C)(=O)=O)cc4)cn3)cc2)Cc2ccc3c(c2)OCO3)CC1.O=C(O)C(F)(F)F`, with 51%; and `Nc1nc(N)c2c(ccc3c2ccn3C2C=CCCC2)n1` (stereo not given), with 65%.

(Values after ChEMBL document CHEMBL1157539, “Thousands of chemical starting points for antimalarial lead identification” (Nature, 2010).)
